# Data: PubChem BioAssay
# The source made the active and inactive calls. The rule behind the calls is not given here.
# Molecular target: Pantothenate synthetase (Mycobacterium tuberculosis (strain ATCC 25618 / H37Rv)) (UniProt P9WIL5)
# Test: Coupled enzyme confirmation of inhibitors against recombinant Mtb PanC (AID 375);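 note: 0% = full reaction with vehicle and 100% = no enzyme background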
# Conditions: coupled enzyme assay; at 10 µM, stronger effect = higher value
# Pantothenate synthetase (Mycobacterium tuberculosis (strain ATCC 25618 / H37Rv)), sequence (P9WIL5 whole entry, looked up): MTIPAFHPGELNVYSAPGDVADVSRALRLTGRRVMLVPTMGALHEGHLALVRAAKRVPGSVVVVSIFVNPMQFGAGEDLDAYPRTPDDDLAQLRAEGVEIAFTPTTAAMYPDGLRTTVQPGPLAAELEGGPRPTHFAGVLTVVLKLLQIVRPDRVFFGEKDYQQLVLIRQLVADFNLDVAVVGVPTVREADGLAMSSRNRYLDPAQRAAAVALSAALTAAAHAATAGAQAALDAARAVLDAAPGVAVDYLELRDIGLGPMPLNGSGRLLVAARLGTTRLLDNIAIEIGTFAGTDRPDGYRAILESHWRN
row,Compound,inhibition
1,O=c1cc(-c2ccco2)oc2ccc(Cl)cc12,1% (inactive)
2,Cc1[nH]c(=O)[nH]c(=O)c1S(=O)(=O)N1c2ccc(F)cc2CCC1C (stereo not given),0% (inactive)
3,COCCNc1nc(SCC(=O)N2CCN(c3ccccc3)CC2)nc2ccccc12,5% (inactive)
4,O=C(NCc1nnc(SCC(=O)N2CCCCCC2)o1)c1ccco1,8% (inactive)
5,C[N+]12CCC(CC1)C(OC(=O)C(O)(c1ccccc1)c1ccccc1)C2 (stereo not given),0% (inactive)
6,O=C(COC(=O)c1ccc(NS(=O)(=O)c2ccc3c(c2)OCCO3)cc1)NCC1CCCO1 (stereo not given),2% (inactive)
7,CC1CN(c2nc3ccccn3c(=O)c2/C=C(\C#N)S(=O)(=O)c2ccccc2)CC(C)O1 (stereo not given),5% (inactive)
8,Cc1cccc(N2CCN(C(=O)Cn3nc(Cc4ccncc4)c4ccccc4c3=O)CC2)c1C,4% (inactive)
9,Cn1c(=O)c2c(nc(CN3CCOCC3)n2CC(O)CO)n(C)c1=O (stereo not given),8% (inactive)
10,CCOC(=O)N1CCN(C(=O)c2ccc3c(=O)n(CCc4ccccc4)c(=O)[nH]c3c2)CC1,0% (inactive)
11,COc1ccc(C(=O)NCC(=O)NC2=NCCS2)cc1,0% (inactive)
12,CCOc1ccc(-c2noc(-c3ccncc3)n2)cc1OCC,4% (inactive)
13,CCN(CC)C(=O)COc1ccc2oc(C)c(C(=O)OC(C)C)c2c1,4% (inactive)
14,Cc1ccc(-n2c3c(cc(C(=O)NCCCN4CCOCC4)c2=O)C(=O)CC(C)(C)C3)cc1,0% (inactive)
15,CCCC(=O)C1=C(N(C)c2ccccc2)CC(C)(C)C(C(=O)OC)C1=O (stereo not given),1% (inactive)
16,CCOC(=O)c1ccccc1NC(=O)COC(=O)C1=COCCO1,0% (inactive)
17,CC(=O)Nc1nc(-c2ccccc2)nc(C)c1C(C)=O,1% (inactive)
18,COc1ccc(NS(=O)(=O)c2c(C)[nH]c(=O)[nH]c2=O)c(OC)c1,0% (inactive)
19,Cc1nn(-c2ccccc2)c(Cl)c1C1C(C#N)=C(N)OC2=C1C(=O)CC(C)(C)C2 (stereo not given),0% (inactive)
20,c1ccc(CC2CCN(c3nc4ccccc4n4nnnc34)CC2)cc1,11% (inactive)

row,Compound,inhibition
1,CN(C)/C=C1\N=C(c2ccc3c(c2)OCO3)OC1=O,0% (inactive)
2,O=S1(=O)CCC(NS(=O)(=O)/C=C/c2ccccc2)C1 (stereo not given),8% (inactive)
3,CCN(CC)S(=O)(=O)c1ccc(Br)c(OC)c1,0% (inactive)
4,Cc1ccc(CNC(=O)C2CCCN(S(=O)(=O)c3cccnc3)C2)cc1 (stereo not given),0% (inactive)
5,O=C(O)CCc1ccc(-c2cccs2)n1CCC(=O)O,1% (inactive)
6,Cc1c(C(=O)OCc2ccccc2)[nH]c2c1C(=O)CC(c1ccco1)C2 (stereo not given),1% (inactive)
7,COc1ccc(-c2nc(CSCC(=O)N3CCc4ccccc4C3)c(C)o2)cc1OC,0% (inactive)
8,Cc1[nH]nc2c1C(=O)CC(C)(C)C2,0% (inactive)
9,COc1ccc(CCNC(=O)c2cc(-c3cc(C)c(C)cc3O)n[nH]2)cc1OC,0% (inactive)
10,CC(C)OC(=O)C(CC(=O)O)NCc1ccccc1 (stereo not given),1% (inactive)
11,COc1cccc(-c2nc(CS(=O)(=O)CC(=O)Nc3cc(C)ccc3C)c(C)o2)c1,0% (inactive)
12,COc1ccc(CCn2c(NCCCN3CCOCC3)nc3c2c(=O)[nH]c(=O)n3C)cc1,0% (inactive)
13,COc1ccc(-c2noc(C3CCCN(C(=O)CCc4ccccc4)C3)n2)cc1 (stereo not given),0% (inactive)
14,CN(C)S(=O)(=O)Nc1ccc(Br)cc1F,0% (inactive)
15,c1ccc(-n2nnnc2OCCOc2nnnn2-c2ccccc2)cc1,3% (inactive)
16,CCCS(=O)(=O)N1CCN(C(=O)CCC2CCCC2)CC1,0% (inactive)
17,Cc1ccc(-c2nc(=S)c3c(n2Cc2ccco2)CCCC3)cc1,0% (inactive)
18,CN1CCc2nc(SCC(=O)Nc3ccc(F)cc3)c(C#N)cc2C1,8% (inactive)
19,N#Cc1nc(-c2ccco2)oc1NCc1ccco1,11% (inactive)
20,CCN(C1CCCCC1)S(=O)(=O)c1ccc(S(=O)(=O)N2CCN(CCC#N)CC2)cc1,0% (inactive)
